The source of these data is ChEMBL document CHEMBL4513141, “CO-ADD screening of NIH (USA) - Clinical Collection” (2021).

One assay has as its system Staphylococcus aureus. The following applies: Concentration 20 uM; ASSAY_TEST Inhibition of Bacterial Growth; detection method Absorption (OD600); MEDIA CAMHB; plate type 384well; NBS; CORNING #3640; time 18 hr.
The subject of the next assay is Escherichia coli. The following applies: Concentration 20 uM; ASSAY_TEST Inhibition of Bacterial Growth; detection method Absorption (OD600); MEDIA CAMHB; plate type 384well; NBS; CORNING #3640; time 18 hr.

Each structure is given as a SMILES string. Potency and affinity values are given separately.

A word on the Inhibition: it is the relative decrease from the control value, in per cent. In the case of `CC(C)(S)C(N)C(=O)O` (stereo not drawn) [DL-PENICILLAMINE], the Inhibition in the assay with Staphylococcus aureus is reported as 15.93%; with Escherichia coli it was -3.28%.
As to `CCC1=C(C)CN(C(=O)NCCc2ccc(S(=O)(=O)NC(=O)N[C@H]3CC[C@H](C)CC3)cc2)C1=O` [GLIMEPIRIDE], the Inhibition in the assay with Staphylococcus aureus amounted to 15.98%; with Escherichia coli it was 1.16%.
On to `Cc1ccc(S(=O)(=O)NC(=O)NN2CCCCCC2)cc1` [TOLAZAMIDE], for which the values for the Inhibition with Staphylococcus aureus and in the assay on Escherichia coli were 2.29% and -1.66%, respectively.
The matching figures for `O=C(NCCO[N+](=O)[O-])c1cccnc1` [NICORANDIL]: 13.24% and 8.35%.
As for `CCCCN1CCCC1CNC(=O)c1cc(C#N)c2ccccc2c1OC` (configuration not stated) [NAFADOTRIDE], the results for the Inhibition in the assay with Staphylococcus aureus and with Escherichia coli were 6.62% and 2.47%, respectively.
The matching figures for `CC1=C(CC(=O)O)c2cc(F)ccc2/C1=C\c1ccc([S+](C)[O-])cc1` (configuration not stated): 2.19% and 3.68%.
Consider `COc1cc(C(=O)NC2CCCNC2)cc(OC)c1OC` (configuration not stated) [TROXIPIDE], for which the Inhibition with Staphylococcus aureus is recorded as 21.18%; in the assay on Escherichia coli, 2.83%.
The matching figures for `CC(=O)OCC(=O)[C@@]1(O)CC[C@H]2[C@@H]3C[C@H](C)C4=CC(=O)C=C[C@]4(C)[C@H]3[C@@H](O)C[C@@]21C` [METHYLPREDNISOLONE ACETATE]: 6.17% and -0.44%.
In the case of `Cl.Clc1ccccc1CN1CCc2sccc2C1` [TICLOPIDINE HYDROCHLORIDE], the values for the Inhibition in the assay with Staphylococcus aureus and in the assay on Escherichia coli were 6.77% and 1.84%, respectively.
For `O=C(C1CCCCC1)N1CC(=O)N2CCc3ccccc3C2C1` (configuration not stated) [PRAZIQUANTEL], in that order: 20.65% and 3.85%.
The matching figures for `CSc1nc2cc(Cl)c(Oc3cccc(Cl)c3Cl)cc2[nH]1` [TRICLABENDAZOLE]: 7.06% and -5.3%.
